# Results published in the supplement of paper PMC4466140.
# B1: unnamed (peptide)
# chain: KDKSRPPRPPPKPLH
# B2: unnamed (peptide)
# chain: GDHPKGPPPPPPPPD
# Key:
# Test in all cases: SPOT peptide array binding signal intensity (averaged, normalized) (arbitrary units (background-subtracted, floor 0; scale differs between SH3 domains)); higher = stronger binding of the SH3 domain to the peptide
# AgAbp1 = target: AgAbp1
# Method in brief: (§1)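 Binding signal is given in arbitrary units that differ between domains and is the normalized, background-subtracted spot intensity averaged across replicates. Each GST-SH3 fusion from one of four yeast species was made in E. coli BL21(DE3), purified on glutathione Sepharose and incubated at 10 μg/ml overnight at 4°C on cellulose-bound synthetic 15-mer peptides in which cysteines were replaced by serines. Detection used anti-GST antibody, an HRP anti-mouse secondary and luminol, followed by imaging and Genespotter quantification.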
# AgBbc1 = target: AgBbc1
# Method in brief: as §1
# AgBem1-D1 = target: AgBem1-D1
# Method in brief: as §1
# AgBzz1-D1 = target: AgBzz1-D1
# Method in brief: as §1
# AgBzz1-D2 = target: AgBzz1-D2
# Method in brief: as §1
# AgCyk3 = target: AgCyk3
# Method in brief: as §1
# AgFus1 = target: AgFus1
# Method in brief: as §1
# AgHof1 = target: AgHof1
# Method in brief: as §1
# AgHse1 = target: AgHse1
# Method in brief: as §1
# AgLsb1 = target: AgLsb1
# Method in brief: as §1
# AgLsb4 = target: AgLsb4
# Method in brief: as §1
# AgMyo5 = target: AgMyo5
# Method in brief: as §1
# AgNbp2 = target: AgNbp2
# Method in brief: as §1
# AgRvs167 = target: AgRvs167
# Method in brief: as §1
# AgSho1 = target: AgSho1
# Method in brief: as §1
# AgSla1-D1-D2 = target: AgSla1-D1-D2
# Method in brief: as §1
# AgSla1-D3 = target: AgSla1-D3
# Method in brief: as §1
# CaAbp1-D1 = target: CaAbp1-D1
# Method in brief: as §1
# CaAbp1-D2 = target: CaAbp1-D2
# Method in brief: as §1
# CaBbc1 = target: CaBbc1
# Method in brief: as §1
# CaBem1-D1 = target: CaBem1-D1
# Method in brief: as §1
# CaBzz1-D1 = target: CaBzz1-D1
# Method in brief: as §1
# CaBzz1-D2 = target: CaBzz1-D2
# Method in brief: as §1
# CaCyk3 = target: CaCyk3
# Method in brief: as §1
# CaFus1 = target: CaFus1
# Method in brief: as §1
# CaHof1 = target: CaHof1
# Method in brief: as §1
# CaHse1 = target: CaHse1
# Method in brief: as §1
# CaLsb1 = target: CaLsb1
# Method in brief: as §1
# CaLsb4 = target: CaLsb4
# Method in brief: as §1
# CaMyo5 = target: CaMyo5
# Method in brief: as §1
# CaNbp2 = target: CaNbp2
# Method in brief: as §1
# CaRvs167 = target: CaRvs167
# Method in brief: as §1
# CaRvs167-3 = target: CaRvs167-3
# Method in brief: as §1
# CaSho1 = target: CaSho1
# Method in brief: as §1
# CaSla1-D1-D2 = target: CaSla1-D1-D2
# Method in brief: as §1
# CaSla1-D3 = target: CaSla1-D3
# Method in brief: as §1
# ScAbp1 = target: ScAbp1
# Method in brief: as §1
# ScBbc1 = target: ScBbc1
# Method in brief: as §1
# ScBem1-D1 = target: ScBem1-D1
# Method in brief: as §1
# ScBzz1-D1 = target: ScBzz1-D1
# Method in brief: as §1
# ScBzz1-D2 = target: ScBzz1-D2
# Method in brief: as §1
# ScCyk3 = target: ScCyk3
# Method in brief: as §1
# ScFus1 = target: ScFus1
# Method in brief: as §1
# ScHof1 = target: ScHof1
# Method in brief: as §1
# ScHse1 = target: ScHse1
# Method in brief: as §1
# ScLsb1 = target: ScLsb1
# Method in brief: as §1
# ScLsb2 = target: ScLsb2
# Method in brief: as §1
# ScLsb3 = target: ScLsb3
# Method in brief: as §1
# ScLsb4 = target: ScLsb4
# Method in brief: as §1
# ScMyo3 = target: ScMyo3
# Method in brief: as §1
# ScMyo5 = target: ScMyo5
# Method in brief: as §1
# ScNbp2 = target: ScNbp2
# Method in brief: as §1
# ScPex13 = target: ScPex13
# Method in brief: as §1
# ScRvs167 = target: ScRvs167
# Method in brief: as §1
# ScSho1 = target: ScSho1
# Method in brief: as §1
# ScSla1-D1-D2 = target: ScSla1-D1-D2
# Method in brief: as §1
# ScSla1-D3 = target: ScSla1-D3
# Method in brief: as §1
# SpAbp1-D1 = target: SpAbp1-D1
# Method in brief: as §1
# SpBbc1 = target: SpBbc1
# Method in brief: as §1
# SpBzz1-D1 = target: SpBzz1-D1
# Method in brief: as §1
# SpBzz1-D2 = target: SpBzz1-D2
# Method in brief: as §1
# SpCyk3 = target: SpCyk3
# Method in brief: as §1
# SpHof1 = target: SpHof1
# Method in brief: as §1
# SpHof1-2 = target: SpHof1-2
# Method in brief: as §1
# SpHof1-3 = target: SpHof1-3
# Method in brief: as §1
# SpHse1 = target: SpHse1
# Method in brief: as §1
# SpLsb1 = target: SpLsb1
# Method in brief: as §1
# SpLsb4 = target: SpLsb4
# Method in brief: as §1
# SpMyo1 = target: SpMyo1
# Method in brief: as §1
# SpNbp2 = target: SpNbp2
# Method in brief: as §1
# SpPex13 = target: SpPex13
# Method in brief: as §1
# SpRvs167 = target: SpRvs167
# Method in brief: as §1
# SpSla1-D1-D2 = target: SpSla1-D1-D2
# Method in brief: as §1
# SpSla1-D3 = target: SpSla1-D3
# Method in brief: as §1
binder,measurement,setting,value
B1,SPOT peptide array binding signal intensity,AgAbp1,917
same,SPOT peptide array binding signal intensity,AgBbc1,282
same,SPOT peptide array binding signal intensity,AgBem1-D1,30
same,SPOT peptide array binding signal intensity,AgBzz1-D1,257
same,SPOT peptide array binding signal intensity,AgBzz1-D2,119
same,SPOT peptide array binding signal intensity,AgCyk3,≤ 0
same,SPOT peptide array binding signal intensity,AgFus1,≤ 0
same,SPOT peptide array binding signal intensity,AgHof1,55.8
same,SPOT peptide array binding signal intensity,AgHse1,27
same,SPOT peptide array binding signal intensity,AgLsb1,7.5
same,SPOT peptide array binding signal intensity,AgLsb4,11.5
same,SPOT peptide array binding signal intensity,AgMyo5,≤ 0
same,SPOT peptide array binding signal intensity,AgNbp2,138
same,SPOT peptide array binding signal intensity,AgRvs167,1.33
same,SPOT peptide array binding signal intensity,AgSho1,71.5
same,SPOT peptide array binding signal intensity,AgSla1-D1-D2,≤ 0
same,SPOT peptide array binding signal intensity,AgSla1-D3,7.5
same,SPOT peptide array binding signal intensity,CaAbp1-D1,298
same,SPOT peptide array binding signal intensity,CaAbp1-D2,780
same,SPOT peptide array binding signal intensity,CaBbc1,240
same,SPOT peptide array binding signal intensity,CaBem1-D1,382
same,SPOT peptide array binding signal intensity,CaBzz1-D1,3930
same,SPOT peptide array binding signal intensity,CaBzz1-D2,748
same,SPOT peptide array binding signal intensity,CaCyk3,23.5
same,SPOT peptide array binding signal intensity,CaFus1,≤ 0
same,SPOT peptide array binding signal intensity,CaHof1,≤ 0
same,SPOT peptide array binding signal intensity,CaHse1,67
same,SPOT peptide array binding signal intensity,CaLsb1,0.5
same,SPOT peptide array binding signal intensity,CaLsb4,158
same,SPOT peptide array binding signal intensity,CaMyo5,≤ 0
same,SPOT peptide array binding signal intensity,CaNbp2,88.5
same,SPOT peptide array binding signal intensity,CaRvs167,8.67
same,SPOT peptide array binding signal intensity,CaRvs167-3,0.5
same,SPOT peptide array binding signal intensity,CaSho1,≤ 0
same,SPOT peptide array binding signal intensity,CaSla1-D1-D2,602
same,SPOT peptide array binding signal intensity,CaSla1-D3,21.5
same,SPOT peptide array binding signal intensity,ScAbp1,670
same,SPOT peptide array binding signal intensity,ScBbc1,8.5
same,SPOT peptide array binding signal intensity,ScBem1-D1,≤ 0
same,SPOT peptide array binding signal intensity,ScBzz1-D1,123
same,SPOT peptide array binding signal intensity,ScBzz1-D2,≤ 0
same,SPOT peptide array binding signal intensity,ScCyk3,≤ 0
same,SPOT peptide array binding signal intensity,ScFus1,≤ 0
same,SPOT peptide array binding signal intensity,ScHof1,≤ 0
same,SPOT peptide array binding signal intensity,ScHse1,24
same,SPOT peptide array binding signal intensity,ScLsb1,121
same,SPOT peptide array binding signal intensity,ScLsb2,1
same,SPOT peptide array binding signal intensity,ScLsb3,1930
same,SPOT peptide array binding signal intensity,ScLsb4,15.5
same,SPOT peptide array binding signal intensity,ScMyo3,29.5
same,SPOT peptide array binding signal intensity,ScMyo5,49.5
same,SPOT peptide array binding signal intensity,ScNbp2,305
same,SPOT peptide array binding signal intensity,ScPex13,103
same,SPOT peptide array binding signal intensity,ScRvs167,45
same,SPOT peptide array binding signal intensity,ScSho1,171
same,SPOT peptide array binding signal intensity,ScSla1-D1-D2,266
same,SPOT peptide array binding signal intensity,ScSla1-D3,11.5
same,SPOT peptide array binding signal intensity,SpAbp1-D1,528
same,SPOT peptide array binding signal intensity,SpBbc1,≤ 0
same,SPOT peptide array binding signal intensity,SpBzz1-D1,366
same,SPOT peptide array binding signal intensity,SpBzz1-D2,16.8
same,SPOT peptide array binding signal intensity,SpCyk3,1
same,SPOT peptide array binding signal intensity,SpHof1,≤ 0
same,SPOT peptide array binding signal intensity,SpHof1-2,≤ 0
same,SPOT peptide array binding signal intensity,SpHof1-3,75.5
same,SPOT peptide array binding signal intensity,SpHse1,21.5
same,SPOT peptide array binding signal intensity,SpLsb1,484
same,SPOT peptide array binding signal intensity,SpLsb4,670
same,SPOT peptide array binding signal intensity,SpMyo1,277
same,SPOT peptide array binding signal intensity,SpNbp2,13.5
same,SPOT peptide array binding signal intensity,SpPex13,≤ 0
same,SPOT peptide array binding signal intensity,SpRvs167,129
same,SPOT peptide array binding signal intensity,SpSla1-D1-D2,≤ 0
same,SPOT peptide array binding signal intensity,SpSla1-D3,3
B2,SPOT peptide array binding signal intensity,AgAbp1,≤ 0
same,SPOT peptide array binding signal intensity,AgBbc1,≤ 0
same,SPOT peptide array binding signal intensity,AgBem1-D1,≤ 0
same,SPOT peptide array binding signal intensity,AgBzz1-D1,440
same,SPOT peptide array binding signal intensity,AgBzz1-D2,43
same,SPOT peptide array binding signal intensity,AgCyk3,≤ 0
same,SPOT peptide array binding signal intensity,AgFus1,3
same,SPOT peptide array binding signal intensity,AgHof1,≤ 0
same,SPOT peptide array binding signal intensity,AgHse1,≤ 0
same,SPOT peptide array binding signal intensity,AgLsb1,≤ 0
same,SPOT peptide array binding signal intensity,AgLsb4,≤ 0
same,SPOT peptide array binding signal intensity,AgMyo5,1010
same,SPOT peptide array binding signal intensity,AgNbp2,3
same,SPOT peptide array binding signal intensity,AgRvs167,≤ 0
same,SPOT peptide array binding signal intensity,AgSho1,3
same,SPOT peptide array binding signal intensity,AgSla1-D1-D2,≤ 0
same,SPOT peptide array binding signal intensity,AgSla1-D3,699
same,SPOT peptide array binding signal intensity,CaAbp1-D1,≤ 0
same,SPOT peptide array binding signal intensity,CaAbp1-D2,≤ 0
same,SPOT peptide array binding signal intensity,CaBbc1,≤ 0
same,SPOT peptide array binding signal intensity,CaBem1-D1,≤ 0
same,SPOT peptide array binding signal intensity,CaBzz1-D1,2370
same,SPOT peptide array binding signal intensity,CaBzz1-D2,1470
same,SPOT peptide array binding signal intensity,CaCyk3,4
same,SPOT peptide array binding signal intensity,CaFus1,19
same,SPOT peptide array binding signal intensity,CaHof1,≤ 0
same,SPOT peptide array binding signal intensity,CaHse1,3.5
same,SPOT peptide array binding signal intensity,CaLsb1,≤ 0
same,SPOT peptide array binding signal intensity,CaLsb4,≤ 0
same,SPOT peptide array binding signal intensity,CaMyo5,34
